Data: PubChem BioAssay AID1745847 (National Center for Advancing Translational Sciences (NCATS), 2022)
Out of some 2,100 compounds screened, about 670 (32%) were called active. Not shown: some 50% with an inconclusive outcome. This is one part of the list. A number with no mark means an inactive call. Calls follow the shape of the dose curve; as a rule, active = well fitted inhibition curve with a large enough effect; inconclusive = small, poorly fitted or top-dose-only effect; inactive = no such curve, though single readings can be large or run the other way.

Experiment: CMV-Luciferase Counterscreen for Inhibitors of ATXN expression; also: nearly all actives have a fitted effect of over 55% in size
Conditions: HEK-293 CMV-luciferase reporter, luminescence, 24 h; series mostly up to 57.5 µM
% is scaled to controls: 0 for no effect and ±100 for the full control effect; potency is read from the fitted curve at half-maximal effect.

Row | SMILES | Potency | activity change, negative = inhibition
1 | Cc1cc(C)nc(N/N=C2/CCCC/C2=C\c2ccccc2)n1 | 3.16 µM (active) | –
2 | COc1ccccc1NCC(=O)N/N=C/c1c(O)ccc2ccccc12 | 3.16 µM (active) | –
3 | Cc1cccc(OCCCC(=O)Nc2nccs2)c1 | – | 249% [at 11.4 µM]
4 | Cc1cccc(N2CCN(C(=O)CC(NC(=O)c3ccccc3Cl)c3ccccc3)CC2)c1C (stereo not drawn) | 25.1 µM (active) | –
5 | CC1(C)Cc2c(ccc3ccccc23)C2=C(C(=O)N3CCCC3)C(=O)C(=O)N21 | inactive | –
6 | Cc1ccc(N=Nc2ccc(O)c3ncccc23)cc1 | 3.55 µM (active) | –
7 | O=C(CNC(=O)c1cccc(F)c1)N/N=C/c1cc(Br)ccc1OC(=O)/C=C/c1ccco1 | 4.47 µM (active) | –
8 | O=c1[nH]c(=O)n(C2C[C@H](O)[C@@H](CO)O2)cc1C(F)(F)F (stereo partly drawn) | 2.82 µM (active) | –
9 | O=C(OCCN1C(=O)c2cccc3c(N4CCOCC4)ccc(c23)C1=O)c1ccccc1Cl | 15.8 µM (active) | –
10 | Cc1nc(SC2CC(=O)N(c3ccccc3)C2=O)n[nH]1 (stereo not drawn) | inactive | –
11 | COc1ccc(C(=O)/C=C/c2cccc(OCc3ccccc3)c2)cc1CSCC(=O)O | – | -3.73% [at 11.4 µM]
12 | CC(=O)c1ccc(N2CCc3ccccc3C2)c([N+](=O)[O-])c1 | inactive | –
13 | COc1ccc(CNC(=O)CSc2nc(-c3ccccc3)cc(-c3cccs3)c2C#N)cc1 | – | 16% [at 11.4 µM]
14 | Oc1c(CN2CCCCC2)ccc2cccnc12 | 12.6 µM (active) | –
15 | COc1ccc(CC(N)c2csc(NC(=O)c3ccccc3OC)n2)cc1 (stereo not drawn) | inactive | –
16 | COc1cc(C)c(C(=O)CC(=O)c2c(C)cc(OC)cc2C)c(C)c1 | – | -13.8% [at 11.4 µM]
17 | Cc1cc(C)c(C(=O)N2CCCC(N3CCN(c4cccc(C(F)(F)F)c4)CC3)C2)o1 (stereo not drawn) | 3.55 µM (active) | –
18 | CC1(C)Cc2ccccc2C2=NNC(=O)C2=N1 | 25.1 µM (active) | –
19 | N#CCc1nc2ccccc2c(=O)[nH]1 | inactive | –
20 | Cc1c(N=C2N=C(NC(=O)Nc3ccc(Cl)cc3)c3ccccc32)c(=O)n(-c2ccccc2)n1C | inactive | –
21 | CC(C)c1ccc2c(c1)C(N1CCNCC1)Cc1ccc(F)cc1S2 (stereo not drawn) | 35.5 µM (active) | –
22 | CCc1cc(-c2nnn(CCC3COCCO3)c2CC)ccc1-c1cn(CCc2c[nH]c3ccccc23)nn1 (stereo not drawn) | 4.47 µM (active) | –
23 | COc1c(C)cccc1C(=O)Nc1ccc(N2CCN(C(=O)c3ccccc3C)CC2)cc1 | 15.8 µM (active) | –
24 | O=S(=O)(Cc1cc(NCc2ccccc2)nc(-c2ccccn2)n1)c1ccccc1 | inactive | –

Row | SMILES | Potency | activity change, negative = inhibition
25 | CCOC(=O)C(C(C)=O)c1c(Br)c(O)c(O)c2c(C(=O)c3ccc(C)cc3)coc12 (stereo not drawn) | 2.51 µM (active) | –
26 | OC(c1ccccc1)(c1nc(-c2cc3ccccc3o2)cs1)C(F)(F)F (stereo not drawn) | inactive | –
27 | Clc1ccccc1C(c1ccccc1)(c1ccccc1)n1ccnc1 | 3.16 µM (active) | –
28 | Cc1cc(C)nc(NNS(=O)(=O)c2ccc(F)c(Cl)c2)n1 | – | -15.9% [at 11.4 µM]
29 | C/C(=N\N=C(N)N)c1ccc(Cl)cc1Cl | inactive | –
30 | COc1cccc2c1C(=N)c1c(O)c3c(c(O)c1C2=O)CC(O)(C(C)=O)CC3OC1CC(N)C(O)C(C)O1 (stereo not drawn) | 0.282 µM (active) | –
31 | Cc1cc(C)c2nc(NNC(=O)c3ccc(S(=O)(=O)N4CCc5ccccc5C4)cc3)sc2c1 | 3.16 µM (active) | –
32 | COCCNc1nc(-c2cc(C)n(CCc3ccc(OC)cc3)c2C)cs1 | inactive | –
33 | CCc1nc2ccc(C(=O)Nc3cccc(NS(C)(=O)=O)c3)cn2c1N(CC)Cc1cccc(Br)c1 | 31.6 µM (active) | –
34 | Cc1ccc2c(Cl)cc(Cl)c(O)c2n1 | 8.91 µM (active) | –
35 | O=C(N/N=C\c1c(O)ccc2ccccc12)c1cncc(Br)c1 | 0.282 µM (active) | –
36 | Cc1ccc(S(=O)(=O)c2cc3cc(Br)ccc3oc2=O)cc1 | inactive | –
37 | Cc1c(N=C2C=CC(=O)c3ccccc32)c(=O)n(-c2ccccc2)n1C | 31.6 µM (active) | –
38 | CC(C)N(C(=O)N1CCN(c2ccnc3cc(Cl)ccc23)CC1)C(C)C | 12.6 µM (active) | –
39 | O=C(c1ccco1)N1CCCC(c2nc(-c3ccc(S(=O)(=O)NCc4ccccc4)cc3)no2)C1 (stereo not drawn) | 11.2 µM (active) | –
40 | CS(=O)(=O)N1CCC(Oc2cccc(C(=O)NCCCC3CCCC3)c2)CC1 | 14.1 µM (active) | –
41 | NC(=Nc1nc(-c2ccccn2)cc2ccccc12)c1ccccn1 | 0.0398 µM (active) | –
42 | COc1ccc(O)c(/C=N/NC(=O)CCC(=O)Nc2cccc(C)c2)c1 | 10 µM (active) | –
43 | CCCC[C@@H](CNC)NC[C@H](NCCCCC1CCCCC1)C(C)C | 35.5 µM (active) | –
44 | O=C1c2cccc3c([N+](=O)[O-])ccc(c23)C(=O)N1c1ccc(Cl)cn1 | 20 µM (active) | –
45 | COc1ccc(S(=O)(=O)Nc2ccc(F)cc2)cc1N(C)S(=O)(=O)c1ccc(Cl)cc1 | 10 µM (active) | –
46 | CCOC(=O)N(C)c1c(CC)nc2c(OCc3ccccc3C)cccn12 | 20 µM (active) | –
47 | O=C(CN1C(=O)c2ccccc2S1(=O)=O)N1CCc2ccccc21 | 0.224 µM (active) | –
48 | Cc1cc(C(=O)N/N=C/c2cc(Br)cc(Br)c2OC(=O)c2cccc(F)c2)n[nH]1 | 4.47 µM (active) | –

Row | SMILES | Potency | activity change, negative = inhibition
49 | O=C(/C=C/c1ccccc1)NC(=S)NNC(=O)c1cnccn1 | 8.91 µM (active) | –
50 | CCCC(=O)NC(c1ccc(OC)c(OC)c1)c1cc(Cl)c2cccnc2c1O (stereo not drawn) | 4.47 µM (active) | –
51 | CN1CCN(c2nc(-c3ccccn3)nc3ccccc23)CC1 | inactive | –
52 | COc1ccc(/C(N)=N/OC(=O)N2CCOCC2)cc1 | – | 20.7% [at 11.4 µM]
53 | CC(=NNC(=O)c1ccncc1)c1ccc2ccccc2c1O | 0.794 µM (active) | –
54 | COc1cccc(/C=N/NC(=O)CNC(=O)C2COc3ccccc3O2)c1O (stereo not drawn) | 7.94 µM (active) | –
55 | CCOC(=O)C1CCN(C(=O)c2c(C)oc3c2C(=O)c2ccccc2C3=O)CC1 | 12.6 µM (active) | –
56 | CC(C)(C)c1cc(C(=O)NNc2cc(C(F)(F)F)ccc2Cl)n(Cc2ccccc2)n1 | inactive | –
57 | Oc1ccc(Cc2ccccc2)c2cccnc12 | 11.2 µM (active) | –
58 | COc1ccc(Cc2nnc(N/N=C/c3ccccc3O)[nH]c2=O)cc1OC | 1.41 µM (active) | –
59 | O=C(CNC(=O)c1ccccc1F)N/N=C/c1cc(Br)ccc1OC(=O)/C=C/c1ccco1 | 12.6 µM (active) | –
60 | O=C(COc1ccccc1)NCC(=O)N/N=C/c1ccc(O)cc1O | 14.1 µM (active) | –
61 | Cc1ccc(C)c(/C=C/C(=O)c2ccccc(=O)c2O)c1 | inactive | –
62 | O=C(Cn1c(=O)n(CC(=O)NCc2ccccc2)c2ccccc21)NCc1ccccc1 | inactive | –
63 | O=C(O)COc1ccc2oc3ccccc3c2c1 | – | -24.7% [at 11.4 µM]
64 | Cc1ccc(CN2CC(C(=O)Nc3ncc(C)s3)CC2=O)cc1 (stereo not drawn) | – | 242% [at 11.4 µM]
65 | Cc1ccc(C(=O)CN2C(=O)c3ccccc3S2(=O)=O)cc1 | 0.398 µM (active) | –
66 | CC(C)(C)c1ccc(Oc2ccc(N)cn2)cc1 | 3.98 µM (active) | –
67 | COc1ccc(-n2nc(C(=O)NCC(=O)Nc3cccc(Cl)c3)c3ccccc3c2=O)cc1OC | inactive | –
68 | Cc1cc(SCC(=O)NN)c2cc(Br)ccc2n1 | inactive | –
69 | O=C(Nc1ccc(NC(=O)c2cccs2)cc1)c1ccc2c(c1)OCO2 | – | -7.86% [at 11.4 µM]
70 | COc1cc(/C=C/C(O)=C/C(=O)/C=C/c2ccc(O)cc2)ccc1O | – | -3.01% [at 11.4 µM]
71 | Cc1c(C(=O)N/N=C/c2c(O)ccc3ccccc23)nnn1-c1nonc1N | 0.282 µM (active) | –
72 | O=C(NCc1ccco1)c1ccc(-c2cccc(Cl)c2)o1 | inactive | –

Row | SMILES | Potency | activity change, negative = inhibition
73 | COCC(=O)OC/C(O)=C(\C#N)c1nc2ccccc2[nH]1 | – | -13.1% [at 11.4 µM]
74 | Oc1c(Cl)cc(Cl)cc1/C=N/Nc1ncc(Br)cn1 | 2 µM (active) | –
75 | CCc1ccc(CNC(=O)C2CCN(c3nnc(C)c4c(C)n(-c5ccc(C)cc5)nc34)CC2)cc1 | inactive | –
76 | NC(=O)c1cc([N+](=O)[O-])ccc1NCc1ccc(N)cc1 | 6.31 µM (active) | –
77 | O=C1C=C(Nc2ccccc2O)c2ccccc2C1=O | 10 µM (active) | –
78 | COc1cccc(C(=O)Nc2nc(-c3ccc(S(=O)(=O)N4CCOCC4)cc3)cs2)c1 | 2.82 µM (active) | –
79 | C=CCOc1ccc(CNc2ccc3[nH]c(=O)[nH]c3c2)cc1OC | inactive | –
80 | CCCCC(=O)NC(c1ccc(OC)c(OC)c1)c1ccc2cccnc2c1O (stereo not drawn) | 2.82 µM (active) | –
81 | COC(=O)C(Cc1ccc(O)cc1)NC(=O)C(C)Oc1ccccc1 (stereo not drawn) | inactive | –
82 | Cn1c(CCc2nc3ccccc3[nH]2)nnc1SCC#N | inactive | –
83 | CCn1c(C)cc(C(=O)COC(=O)c2ccccc2[N+](=O)[O-])c1C | 22.4 µM (active) | –
84 | O=C(N/N=C\c1cc(Cl)ccc1O)c1ccc(S(=O)(=O)N2CCCCC2)cc1 | 0.316 µM (active) | –
85 | COc1ccc(NC(C)C(=O)N/N=C/c2c(O)ccc3ccccc23)cc1 (stereo not drawn) | 6.31 µM (active) | –
86 | O=C(CCN1C(=O)C2CC=CCC2C1=O)Nc1nc(-c2ccc(F)c(F)c2)cs1 (stereo not drawn) | inactive | –
87 | CN(C)S(=O)(=O)c1ccc(-c2csc(N/N=C/c3ccco3)n2)cc1 | 2.51 µM (active) | –
88 | N#Cc1nc(Cc2cccc3ccccc23)oc1NCc1ccc(F)cc1 | 12.6 µM (active) | –
89 | CCCCn1c(SCC(=O)Nc2cc(NC(=O)c3ccco3)ccc2C)nc2ccccc2c1=O | inactive | –
90 | CC(C)CC(NC(=O)c1ccc(Cl)cc1)C(=O)OCC(=O)c1ccc2c(c1)NC(=O)CO2 (stereo not drawn) | 22.4 µM (active) | –
91 | COc1ccccc1-c1cc2nc(-c3ccccc3)cc(N3CCN(C(=O)c4ccoc4)CC3)n2n1 | 7.94 µM (active) | –
92 | COc1ccccc1-c1cc2nc(-c3ccccc3)cc(N3CCN(C(=O)c4ccco4)CC3)n2n1 | 7.94 µM (active) | –
93 | COc1ccccc1N1C(=O)N(C(C)=O)C2C1Nc1ccccc1N2C (stereo not drawn) | inactive | –
